Test results published in PubChem BioAssay AID624430 (Broad Institute, 2012).
Entries with a potency or affinity are not part of this list.

experiment: TRPM1 promoter luciferase reporter signal decrease, dose response, MITF inhibitor project, cell-based, SK-MEL-5, dry powder, set 8 (AID 624430); conditions: SK-MEL-5 TRPM1 promoter luciferase reporter, 24 h; series mostly up to 35 µM; activity change, negative = inhibition: at the top concentration;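 active means compound whose falling signal curve reaches half its effect at no more than twice the top valid dose; inconclusive means flat curve with 30 to 70% inhibition, or poor fit; inactive means the rest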

Activity change, negative = inhibition, inactive:
CC1=C(N)C(=O)c2ccccc2C1=O 27.8%
O=C1C=C(Nc2ccc3ccccc3c2)C(=O)c2ccccc21 -25.7%
O=C1C=C(NC2CCCCC2)C(=O)c2ccccc21 40.2%
Cc1ccc(NC2=CC(=O)c3ccccc3C2=O)cc1C -73.2%
O=C1C=C(Nc2ccc(F)cc2)C(=O)c2ccccc21 12.9%
O=C1C=C(NCc2ccccc2)C(=O)c2ccccc21 3.45%
COc1ccc(NC2=CC(=O)c3ccccc3C2=O)cc1 -70.2%
